In the supplement of paper PMC13380429:

System: Vero E6 infected with SARS-CoV-2
Test: inhibition of SARS-CoV-2 cytopathic effect; higher = more antiviral protection, active = above 15
Conditions: 48 h

Measured: inhibition of SARS-CoV-2 cytopathic effect

c1ccc2sc(N3CCN(Cc4ccc5c(c4)OCO5)CC3)nc2c1 [2-[1-(4-piperonyl)piperazinyl]benzothiazole]
inactive: 1 nM -3.54% | 8.33 nM -1.04% | 100 nM -3.92% | 833.33 nM -3.68% | 10000 nM -2.73%

Cn1c2c(c3ccccc31)CCNCC2
inactive: 1 nM 3.79% | 8.33 nM 2.27% | 100 nM -0.51% | 833.33 nM 0.96% | 10000 nM -0.01%

C/C1=C/C[C@@H](/C(C)=C/c2csc(C)n2)OC(=O)C[C@H](O)C(C)(C)C(=O)[C@H](C)[C@@H](O)[C@@H](C)CCC1 [epothilone-D]
inactive: 1 nM 2.13% | 8.33 nM -0.55% | 100 nM -1.83% | 833.33 nM -0.53% | 10000 nM -1.4%

Cc1ncc([N+](=O)[O-])n1CCO [metronidazole]
inactive: 1 nM 1.71% | 8.33 nM -0.45% | 100 nM 1.81% | 833.33 nM 0.19% | 10000 nM -1.16%

c1ccc(CCCN2CCN(CCOC(c3ccccc3)c3ccccc3)CC2)cc1
inactive: 1 nM 0.71% | 8.33 nM 0.97% | 100 nM -0.18% | 833.33 nM 0.61% | 10000 nM -1.85%

Cc1coc2c1C(=O)C(=O)c1c-2ccc2c1CCCC2(C)C [tanshinone-IIA]
inactive: 1 nM -0.65% | 8.33 nM 2.92% | 100 nM 0.8% | 833.33 nM -7.33% | 10000 nM -6.78%

O=C(O)/C=C/c1ccc(O)c(O)c1 [caffeic-acid]
inactive: 1 nM 2.05% | 8.33 nM -0.05% | 100 nM 0.87% | 833.33 nM -0.22% | 10000 nM -4.36%

CCOC(=O)c1ccc(NC2CCCCC2)c(N)c1 [ferrostatin-1]
inactive: 1 nM 0.05% | 8.33 nM 3.56% | 100 nM 2.61% | 833.33 nM 2.6% | 10000 nM 2.1%

CCC[C@H](N[C@@H](C)C(=O)N1[C@H](C(=O)O)C[C@@H]2CCCC[C@@H]21)C(=O)OCC [perindopril]
inactive: 1 nM -0.73% | 8.33 nM 1.32% | 100 nM -0.77% | 833.33 nM 0.99% | 10000 nM 0.19%

Cc1cc(Nc2ncnc3ccc(-c4ccc(CNCCS(C)(=O)=O)o4)cc23)ccc1Oc1ccn2ncnc2c1 [HER2-Inhibitor-1]
inactive: 1 nM 2.32% | 8.33 nM 3.23% | 100 nM -0.2% | 833.33 nM -2.65% | 10000 nM 3.1%

O=C1c2ccccc2C(Cc2ccncc2)(Cc2ccncc2)c2ccccc21
inactive: 1 nM 1.49% | 8.33 nM -1.95% | 100 nM -1.48% | 833.33 nM -2.88% | 10000 nM -3.65%

COC(=O)C1=C(C)NC(C)=C(C(=O)OCCSc2ccccc2)[C@@H]1C
inactive: 1 nM -2.31% | 8.33 nM -3.84% | 100 nM -2.77% | 833.33 nM -0.76% | 10000 nM 3.1%

C[C@H](CCC(=O)O)[C@H]1CC[C@H]2[C@@H]3C(=O)C[C@@H]4CC(=O)CC[C@]4(C)[C@H]3CC(=O)[C@]12C [dehydrocholate-acid]
inactive: 1 nM -5.5% | 8.33 nM -4.18% | 100 nM -2.25% | 833.33 nM -2.84% | 10000 nM -7.01%

Cc1cccc(C)c1NC(=O)/N=C1\CCCN1C [xilobam]
inactive: 1 nM -1.73% | 8.33 nM -0.97% | 100 nM 1.82% | 833.33 nM -0.83% | 10000 nM 1.68%

CCOC(=O)CC(=O)N1CCSC1COc1ccccc1OC (stereo not given) [moguisteine]
inactive: 1 nM -0.34% | 8.33 nM 0.03% | 100 nM -3.76% | 833.33 nM -0.38% | 10000 nM 0.52%

CCOC(=O)Nc1ccc(NCc2ccc(F)cc2)cc1N [Retigabine]
inactive: 1 nM -1.92% | 8.33 nM 1.16% | 100 nM -1.6% | 833.33 nM -2.18% | 10000 nM 1.01%

CC(=O)OCC(=O)[C@@]1(OC(C)=O)[C@@H](C)C[C@H]2[C@@H]3C[C@H](F)C4=CC(=O)C=C[C@]4(C)[C@@]3(F)[C@@H](O)C[C@@]21C [diflorasone-diacetate]
inactive: 1 nM 3.78% | 8.33 nM 2.43% | 100 nM 1.22% | 833.33 nM 0.13% | 10000 nM 1.53%

NC[C@H]1CC[C@H](C(=O)O)CC1 [tranexamic-acid]
inactive: 1 nM 1.98% | 8.33 nM 1.51% | 100 nM 2.74% | 833.33 nM 0.85% | 10000 nM -0.32%
